Common to all, as to assay type: functional
The target in experiment [1] is Solute carrier family 2, facilitated glucose transporter member 1 (Homo sapiens) (UniProt P11166). Briefly: ST_JUDE_LEISH: Cytotoxicity at 2uM final concentration against transgenic Leishmania Mexicana promastigotes LmGLUT1 that are glucose transport deficient and complemented with the human glucose transporter GLUT1. Activity is measured by DNA content using SYBR green in vitro.

In experiment [2] the target is Hexose transporter 1 (Plasmodium falciparum) (UniProt O97467). Briefly: ST_JUDE_LEISH: Cytotoxicity at 2uM final concentration against transgenic Leishmania Mexicana promastigotes LmPfHT that are glucose transport deficient and complemented with the Plasmodium falciparum hexose transporter. Activity is measured by DNA content using SYBR green in vitro.
In experiment [3] the target is Glucose transporter (Leishmania mexicana) (UniProt O61059). The experiment is described as follows: ST_JUDE_LEISH: Cytotoxicity at 2uM final concentration against transgenic Leishmania Mexicana promastigotes LmGT2 that are glucose transport deficient and complemented with the L. Mexicana glucose transporter 2. Activity is measured by DNA content using SYBR green in vitro.

As usually defined, the inhibition is the relative decrease from the control value, in per cent.

Sequence of Solute carrier family 2, facilitated glucose transporter member 1 (Homo sapiens) (P11166 whole entry): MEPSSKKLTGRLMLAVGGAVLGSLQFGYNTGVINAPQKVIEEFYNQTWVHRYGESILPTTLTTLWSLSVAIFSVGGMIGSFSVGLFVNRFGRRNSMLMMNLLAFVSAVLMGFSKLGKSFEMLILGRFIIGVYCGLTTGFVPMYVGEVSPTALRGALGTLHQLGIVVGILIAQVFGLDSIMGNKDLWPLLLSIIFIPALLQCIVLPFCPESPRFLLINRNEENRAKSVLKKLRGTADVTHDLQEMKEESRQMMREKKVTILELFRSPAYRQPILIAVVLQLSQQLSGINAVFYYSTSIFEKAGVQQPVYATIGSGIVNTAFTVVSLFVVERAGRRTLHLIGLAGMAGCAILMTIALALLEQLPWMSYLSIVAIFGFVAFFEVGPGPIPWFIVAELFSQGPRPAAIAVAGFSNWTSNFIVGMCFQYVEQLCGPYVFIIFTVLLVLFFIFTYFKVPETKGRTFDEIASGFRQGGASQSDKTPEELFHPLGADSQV

With `CC(C)(CNC(=O)C1CCN(CCOc2ccc(F)c(F)c2)CC1)c1nc(-c2ccc(Cl)c(O)c2)c(-c2ccncc2)[nH]1`, the results for the inhibition in experiment [1], in experiment [2] and in experiment [3] were 4.62%, 4.16% and 5.08%, respectively.
The like results for `Oc1ccc(CCNCCCCCCNCCCc2ccc(Cl)cc2)cc1O` were, in that order, 2.83%, 4.13% and 4.05%.
In the case of `COc1ccc(Cl)cc1N1CCN(CCCNC(=O)c2ccc(-c3nc4cc(Cl)c(C)cc4[nH]3)s2)CC1`, the inhibition is 4.06% in experiment [1], 1.78% in experiment [2] and 1.42% in experiment [3].
The like results for `Cc1cc(NCCC(=O)Nc2ccccc2)nc(NCc2ccccc2C)n1` were, in that order, 11%, 10.5% and 7.37%.
The like results for `Cc1cc(-c2ccc(CN3Cc4ccccc4C3)cc2)ccc1S(=O)(=O)NCCN1CCCC1` were, in that order, 40.3%, 17.2% and 11%.
The like results for `O=C(NCCCCN1CCC(c2ccc(-c3ccco3)cc2)CC1)c1ccc(NC(=O)c2ccc(Cl)cc2)cc1` were, in that order, 2.25%, 2.49% and -0.22%.
Turning to `COc1cc(OC)cc(-c2nn(-c3ccc([N+](=O)[O-])cc3C#N)c(=S)n2Cc2ccco2)c1`, the inhibition was 0.03% in experiment [1], -1.55% in experiment [2] and 4.15% in experiment [3].
The like results for `CCc1c(C)c2ccc3c(c2oc1=O)CN(CCc1ccc(F)cc1)CO3` were, in that order, 6.07%, 6.16% and 5.28%.
The like results for `CN1CCC(C(=O)Nc2cccc(-c3ccc(-c4nc5cc(C(F)(F)F)ccc5[nH]4)cc3)c2)CC1` were, in that order, 4.82%, 2.75% and 3.82%.
The matching figures for `c1cc(OCCN2CCCC2)ccc1CNC1CCN(CC2CCCCC2)CC1`: -3.76%, -0.11% and -4.21%.
Take `COc1cc(Cc2cnc(N)nc2N)cc(OCCCN2C(=O)c3ccccc3C2=O)c1OC`: the inhibition in experiment [1] is 4.68%; in experiment [2] it was 5.99%; in experiment [3], 6.69%.
The matching figures for `Cc1ccccc1Nc1cc(Nc2ccccc2C)c2ccccc2n1`: 42.9%, 42.2% and 16.1%.
The like results for `Cc1[nH]c(C)c(-c2ccc(OCc3cc(F)cc(F)c3)nc2)c(=O)c1Cl` were, in that order, 5.4%, 4.58% and 2.08%.
The like results for `CN(C)c1ccc(C=C2SC(=O)N=C2Nc2ccccc2)cc1` were, in that order, 1.62%, 0.09% and 0.57%.
Consider `COc1cc(O)c2c(=O)c(OC)c(-c3cccc(Cl)c3OCC(=O)O)oc2c1OC`, for which the inhibition is -2.29% in experiment [1], -1.48% in experiment [2] and -0.46% in experiment [3].
The matching figures for `Cc1cccc2nc(-c3ccc(-c4cccc(CN5CCN(CCO)CC5)c4)cc3)[nH]c12`: 7.34%, 4.65% and 4.22%.
The like results for `c1ccc2[nH]c(-c3ccc(-c4ccc(CN5CCCCC5)cc4)s3)nc2c1` were, in that order, 0.97%, 0.62% and -0.34%.
The like results for `Cc1cnccc1/C=C/c1cccc(OCCN2CCc3ccc(S(C)(=O)=O)cc3CC2)c1` were, in that order, 1.95%, 2.77% and 1.68%.
As for `Cc1cccc(CNc2nc(C)cc(N[C@@H](Cc3ccccc3)C(=O)NCCOc3ccccc3)n2)c1`, the inhibition in experiment [1] came out at 16.6%; in experiment [2] it was 15.8%; in experiment [3], 11.4%.
The like results for `COC(=O)c1ccc(NC(=O)c2ccc(CCN3CCC(c4nc(COCC(F)(F)F)c(-c5ccc(F)cc5)o4)CC3)cc2)cc1` were, in that order, 3.21%, 3.11% and 2.38%.
The matching figures for `Cc1cc2c(cc1C(F)(F)F)N(C(=O)Nc1cc(C(=O)NC3CCN(Cc4ccccc4)C3)cc(C(F)(F)F)c1)CC2` (stereo unspecified): 6.43%, 6.1% and 7.35%.
`COc1cc2c(cc1OC)CC(NCCCCCCNCCc1ccc(Cl)cc1)CC2` (stereo unspecified): the inhibition in experiment [1] is 0.92%; in experiment [2] it was -1.16%; in experiment [3] it was 0.76%.
The matching figures for `CC(C)N(Cc1cnc(N)c(C#N)n1)c1ccc(Cl)c(Cl)c1`: 3.62%, 2.68% and 2.67%.
The matching figures for `Oc1ccc(CCNc2nc(NCc3ccccc3Oc3ccc(C(F)(F)F)cc3)nc(N3CCNCC3)n2)cc1`: -0.98%, -1.74% and -2.4%.
The matching figures for `CN=C(S)NN=C(C)c1ccccn1`: 2.61%, -4.43% and -1.99%.
Turning to `CS(=O)(=O)c1ccccc1CNC(=O)c1ccc(-c2cccc(-c3nc4cc(C(F)(F)F)ccc4[nH]3)c2)cc1`, the inhibition in experiment [1] stood at 2.96%; in experiment [2] it was 2.74%; in experiment [3] it was 2.22%.
The matching figures for `CC(C)c1cc2c(ccc3nc(N)nc(N)c32)o1`: 3.76%, 5.34% and 2.93%.
The like results for `Cc1cc(C(=O)Nc2ccc3c(c2)CCN3C2CCN(Cc3cc(F)cc(F)c3F)C2)no1` (stereo unspecified) were, in that order, -0.31%, 1.36% and 5.53%.
The matching figures for `Cc1cc2nc(-c3ccc(C(=O)NCc4cccc(F)c4)cc3)[nH]c2cc1C`: -0.23%, 0.73% and -1.73%.
For `CC(C)N(Cc1ccc(-c2ccc(C(F)(F)F)cc2)cc1)C(=O)Cn1c(CCc2cccc(F)c2F)cc(=O)c2ccc(CCCN3CCCCC3)cc21`, the inhibition in experiment [1] worked out at 3.56%; in experiment [2], 4.4%; in experiment [3], 3.61%.
The matching figures for `CC(Cc1ccc(CN2CCN(Cc3ccccc3)CC2)cc1)NCC(O)c1cccc(C(F)(F)F)c1` (stereo unspecified): 5.03%, 4.18% and 5.25%.
The matching figures for `COc1ccc(-c2ccc(NC(=O)c3cccc(Cl)c3)cc2)cc1CNC(C)C`: 4.75%, 5.52% and 1.96%.

The record behind these values is ChEMBL document CHEMBL3433997, “St. Jude Leishmania screening dataset” (2016).
